ChEMBL document CHEMBL3433997, “St. Jude Leishmania screening dataset” (2016)

Biological target: Glucose transporter (Leishmania mexicana) (UniProt O61059)
Assay: ST_JUDE_LEISH: Cytotoxicity at 2uM final concentration against transgenic Leishmania Mexicana promastigotes LmGT2 that are glucose transport deficient and complemented with the L. Mexicana glucose transporter 2. Activity is measured by DNA content using SYBR green in vitro
Assay type: functional

| Compound | inhibition [%] |
| --- | --- |
| O=C(Nc1ccccc1)N(Cc1ccccc1-c1cccc(CNCc2ccc3c(c2)OCO3)c1)C1CCN(Cc2ccccc2)CC1 | -2.56 |
| CCCCCCCCN1CCN(CCCCCCNc2c3ccccc3nc3ccccc23)CC1 | 61.1 |
| Cc1nc(-c2cccc(Nc3nccc(NCC(O)c4ccc(C(F)(F)F)cc4)n3)c2)cs1 (stereo not given) | -0.68 |
| COc1cc(Cc2cnc(N)nc2N)ccc1OCc1csc(-c2ccc(Cl)cc2)n1 | 9.8 |
| CCCC(C)Nc1nc(C)cc(NCCC(=O)Nc2ccc(OC)cc2)n1 (stereo not given) | -0.58 |
| CN(CCCNCc1ccc2ccccc2c1)CCCNCc1ccc2ccccc2c1 | 3.29 |
| N#Cc1cnc2cc(-c3cnc(CNCCN4CCOCC4)s3)ccc2c1Nc1ccc(Oc2ccccc2)cc1 | 1.64 |
| N#Cc1ccc2c(c1)CCN(CCC1CCC(NC(=O)c3cc4ccc(Br)cc4[nH]3)CC1)C2 (stereo not given) | 1.16 |
| N#Cc1ccc(NC(=O)Nc2ccc(OC(F)(F)F)cc2)cc1 | -0.05 |
| O=C(Nc1ccc(F)c(F)c1)c1ccc(CN2CCCN(Cc3cccc(O)c3)CC2)cc1 | 3.84 |
| CC(C)C1CCc2nc(N)nc(N)c2C1 (stereo not given) | 0.91 |
| CCCc1cc(NC2CCN(C)CC2)nc(Nc2ccc(F)cc2)n1 | 5.22 |
| COc1cccc(C23NC(=Nc4nc5ccccc5[nH]4)NC2(c2cccc(OC)c2)NC(=Nc2nc4ccccc4[nH]2)N3)c1 (stereo not given) | 3.29 |
| COc1ccc(CN2CCC2=O)c(OC)c1 | 3.38 |
| CC(C)N(C(=O)CSc1nc2cc(Cl)ccc2c(=O)n1Cc1ccccc1)C(C)C | 0.05 |
| O=C(Nc1ccc(Cl)c(C(F)(F)F)c1)c1ccc(C(=O)Nc2ccc(Cl)c(C(F)(F)F)c2)cc1 | 0.39 |
| CC(C)CN(Cc1c(O)ccc2[nH]c(-c3ccc(F)cc3F)nc12)CC(C)C | 5.69 |
| COc1cccc2c(N/N=C/c3cccc([N+](=O)[O-])c3)ccnc12 | 8.14 |
| Cc1ccc(Nc2c3ccccc3nc3ccc(C)cc23)cc1 | 2.9 |
| CCCCN1Cc2c(n(CC(=O)Nc3ccccc3)c3cc(-c4ccccc4)nn3c2=O)C1=O | 1.8 |

| Compound | inhibition [%] |
| --- | --- |
| CN1CCN(CCCNCc2cccc(Nc3nccc(Nc4ccc(Oc5ccccc5)cc4)n3)c2)CC1 | 0.79 |
| O=C(NC(c1ccccc1)c1ccc2cccnc2c1O)c1ccccc1 (stereo not given) | 4.35 |
| Cc1cccc2nc(-c3ccc(-c4ccc(CN5CCN(CCC#N)CC5)cc4)cc3)[nH]c12 | 11.8 |
| O=C(NCCN1CCOCC1)c1ccc(CNC(=O)c2ccc(O)c(-c3ccc(Cl)c(Cl)c3)c2)cc1 | 1.84 |
| O=C(Cc1ccccn1)Nc1cccc(-c2cccc(-c3nc4cc(C(F)(F)F)ccc4[nH]3)c2)c1 | -0.1 |
| N=C(N)NN=CC(=O)Nc1ccc(C(F)(F)F)cc1 | 3.39 |
| COC(=O)[C@@H](NC(=O)[C@H](CC(C)C)Nc1ccc(C#N)c2ccccc12)c1ccc(O)cc1 | -2.23 |
| COc1ccc2nccc([C@@H](O)CN3CCC(NC(=O)C(c4cc5ccccc5o4)N4CCN(c5ccc(F)cc5)CC4)CC3)c2c1 (stereo not given in full) | 0.13 |
| COc1ccc(Cn2c(Nc3cccc(C(F)(F)F)c3)nc3cc(C(=O)NCCN4CCCC4)ccc32)cc1Cl | 0.72 |
| O=C(/C=C/c1ccc(Cl)c(Cl)c1)NCCCCN1CCCN(C(=O)Nc2cc(Cl)cc(Cl)c2)CC1 | 0.06 |
| CCCCCn1c(Sc2ccc(C#N)c([N+](=O)[O-])c2)nnc1-c1cc(OC)cc(OC)c1 | 9.25 |
| O=C(O)c1ccc2nc(-c3ccccn3)c(-c3ccccn3)nc2c1 | -0.14 |
| COc1ccc(-c2cccc(CNC3CCN(CC4Cn5c(=O)ccc6ccc(F)c4c65)CC3)c2)cc1 (stereo not given) | 8.16 |
| CC(CN1CCN(C)CC1)C(=O)Nc1ccc(-c2ccc(-c3nc4ccccc4[nH]3)cc2)cc1 (stereo not given) | 1.16 |
| c1ccc(Oc2ccc(Nc3ccnc4cc(-c5ccc(CNCCN6CCOCC6)o5)ccc34)cc2)nc1 | 2.3 |
| CCCCCC(C)(C)NC[C@@H](O)[C@H](Cc1ccccc1)NC(=O)c1cc(NCC)cc(N2CCCC2=O)c1 | -1.82 |
| CCN(CCCN1CCCCC1)c1cc(C)nc(Nc2ccc(C)cc2Br)n1 | 4.15 |
| CC1(C)CCCN(Cc2c(O)ccc3c(O)c(-c4nc5ccccc5s4)c(=N)oc23)C1 | -2.9 |
| CN(C)C(CNC(=O)c1cc(-c2ccncc2)c(-c2ccc(NC(=O)Nc3cccc(Cl)c3)cc2)o1)c1ccccc1 (stereo not given) | 0.81 |
| Cc1[nH]c(C)c(-c2ccc(OCc3ccc(F)cc3)cc2)c(=O)c1Cl | -1.77 |
